Experimental findings from ChEMBL document CHEMBL4888484, “Replenishing the malaria drug discovery pipeline: Screening and hit evaluation of the MMV Hit Generation Library 1 (HGL1) against asexual blood stage Plasmodium falciparum ,using a nano luciferase reporter read-out” (2022) are described below.

In all, about 4,800 compounds went through this assay and about 410 (8.5%) showed an effect of 50% or more. Shown is part of a subset that was picked to be rich in strong results.

For this experiment, the system named is Plasmodium falciparum. As to the kind of experiment: Confirmatory screen in NF54 pLDH assay, in single point, at 2uM, 72h. The following applies: timepoint 72 hour. The experiment is classed as functional, Erythrocyte.
As a reminder, the % Inhibition is the change of the read-out against control, counted positive when it falls. `Cc1noc([C@H]2CCCN(C(=O)c3cc4c(s3)CCC4)C2)n1`: the “% Inhibition” value is given as -5%.

As for `CCc1cccc(NC(=O)N2CCC3(CC2)C(=O)N(CC(=O)Nc2ccc(F)cc2)CN3c2ccccc2)c1`, the “% Inhibition” value is given as 30%.

On to `CCc1[nH]nc(NC(=O)c2c(C)ccnc2O)c1C`, for which the “% Inhibition” value was -11%.

Consider `CN1CCC[C@H](C(=O)Nc2nc(C3CC3)cs2)C1`, for which the “% Inhibition” value is -2%.

With `Oc1ccccc1CCN[C@H]1CCc2ccc(F)cc21`, the “% Inhibition” value was determined as 95%.

Consider `Cc1c(NC(=O)c2ccc(-c3cccc(F)c3)o2)cccc1-c1nc2ncccc2o1`, for which the “% Inhibition” value is -2%.

For `O=S(=O)(c1ccc2nncn2c1)N(Cc1cccc(Cl)c1)c1ccccc1`, the “% Inhibition” value was found to be 9%.

In the case of `NC(=O)N1CCC[C@H]1C(=O)NC1CC(=O)N(C2CC2c2ccccc2)C1` (stereo partly drawn), the “% Inhibition” value is recorded as 8%.

With `CN(C)CCCNc1nc(N2CCCC2)c2c(c1C#N)CCN(C)C2`, the “% Inhibition” value stood at 14%.

`COc1ccc(C(=O)C[n+]2nc(CNc3ccc(Br)cc3)n3c2CCCCC3)cc1`: the “% Inhibition” value worked out at 82%.

For the compound `Cc1ccccc1N1C(O)=Nc2ccccc2S1(=O)=O`, the “% Inhibition” value is recorded as -19%.

Regarding `CCCN1CCN(CCCNC(=O)c2ccc(Cl)c(-n3c(C)nc4cccnc43)c2)CC1`, the “% Inhibition” value is recorded as 13%.

As to `O=C(NCCN1CCCC1)c1ccc2c(c1)OCCO2`, the “% Inhibition” value is -7%.

On to `CC(C)c1cc(=O)[nH]c(-n2nc(C3CC3)cc2NC(=O)COc2ccc3ccccc3c2)n1`, for which the “% Inhibition” value is recorded as 65%.

Take `O=C(Nc1ccc2c(c1)OCCCO2)c1ccsc1`: the “% Inhibition” value is on record as 5%.

`COC(=O)[C@@H]1[C@@H](NC(=O)C2CCCC2)CCN1C(C)=O`: the “% Inhibition” value came out at 1%.

Regarding `Nc1nc(N2CCN(c3ccc(F)c(Cl)c3)CC2)cc([C@H]2C[C@@H](N)C2)n1`, the “% Inhibition” value is 34%.

As to `NC(=O)CCc1ccc(S(=O)(=O)Cl)cc1`, the “% Inhibition” value is 13%.

Turning to `Cc1ncsc1[C@@H]1CC(=O)Nc2nc(N3CCC(C)CC3)nc(O)c21`, the “% Inhibition” value is on record as -19%.

On to `CC(CNc1ccccn1)N1CCOCC1C` (stereo not drawn), for which the “% Inhibition” value is listed as 0%.

`O=S1(=O)N=C(n2ccnc2)c2ccccc21`: the “% Inhibition” value is -17%.

`CC(C)c1nnc(CNc2ccc(C#N)cc2)o1`: the “% Inhibition” value was 8%.

Turning to `Cc1sc2ncnc(N3CCCCC3)c2c1C(=O)NCc1cccc(Cl)c1`, the “% Inhibition” value was 10%.

Consider `CC1CN(CCCNC(=O)Cc2c[nH]c3ccc(F)cc23)CC(C)O1` (stereo not drawn), for which the “% Inhibition” value is reported as -4%.

For `COc1ccc(-c2noc([C@H](C)NC(=O)N3CCNC(=O)C3)n2)cc1OC`, the “% Inhibition” value came out at 6%.

As to `CN1CCCN(c2ccc(NC(=O)c3nn(-c4ccccc4)c(=O)c4ccccc34)cc2F)CC1`, the “% Inhibition” value is 68%.

Take `Cc1c(-c2nn(-c3nc(C4CC4)cc(C(F)(F)F)n3)c(-c3cnn(C)c3C)c2Cl)cnn1C`: the “% Inhibition” value is 14%.

For the compound `Cc1nnc(CC(=O)NC2CC(OCc3ccccc3)C2(C)C)o1` (stereo not drawn), the “% Inhibition” value is listed as 8%.

With `O=C(Nc1cccc(C(F)(F)F)c1)C(Oc1ccccc1)Oc1ccccc1`, the “% Inhibition” value was found to be -19%.

Regarding `N#Cc1c(NC(=O)Nc2cn3ccccc3c2C#N)cn2ccccc12`, the “% Inhibition” value is 35%.

As for `c1ccc(N2CCN(CCN[C@H]3CCc4cc5c(cc43)CCC5)CC2)cc1`, the “% Inhibition” value is 9%.

Consider `Cc1ccc(NC(=O)Nc2cc(C)ccc2N2CCCN(Cc3ccc(F)cc3)C2=O)cc1`, for which the “% Inhibition” value worked out at 30%.

Turning to `O=C1NCCC[C@@H]1Nc1ccc(C(F)(F)F)nn1`, the “% Inhibition” value was 2%.

With `CCC(C)(C)N(C)C(=O)c1ccccc1Cl`, the “% Inhibition” value is listed as -1%.

Take `COc1ccc(C(O)CN2CCC(c3ccccc3)C2)cc1F` (stereo not drawn): the “% Inhibition” value was determined as 9%.

For the compound `Cc1ccccc1[C@H](CC(=O)O)NC(=O)C(F)(F)F`, the “% Inhibition” value was 16%.

Turning to `COc1cccc(-c2cc(O)cc(CC[C@H]3CCCCN3)c2)n1`, the “% Inhibition” value was determined as 89%.

Consider `O[C@H]1Cc2ccccc2[C@H]1Nc1nc(-c2ccccn2)nc2c1CCNC2`, for which the “% Inhibition” value turned out to be -7%.

Consider `CC(C)c1nnc(Cn2nnc(-c3ccncn3)n2)s1`, for which the “% Inhibition” value was -12%.

For `Cn1cncc1CC(=O)Nc1ccnc(NC(=O)OC(C)(C)C)c1`, the “% Inhibition” value turned out to be 100%.

In the case of `COc1ccc(-c2cnn3c(-c4ccccn4)ccnc23)cc1OC`, the “% Inhibition” value is given as 4%.

For `CCc1cc(O)nc(CN2CCCC2C(O)C(F)(F)F)n1` (stereo not drawn), the “% Inhibition” value came to -4%.

With `O=C(Nc1ccc(N2CCn3c(nc4ccccc43)C2)cc1)c1ccc(F)cc1`, the “% Inhibition” value worked out at 14%.

As to `COc1ccc(NC(=O)C2=Cc3cc(Cl)cc(OC)c3OC=C2)cc1`, the “% Inhibition” value is -1%.

For `COc1ccc(Nc2nnc(-c3ccc(NC(=O)C(=O)NCCCn4ccnc4)cc3)s2)cc1`, the “% Inhibition” value amounted to 76%.

In the case of `CC[C@H]1CN2C=NC(N3CCN(C(=O)Nc4cc(F)cc(F)c4)CC3)=CC2=N1`, the “% Inhibition” value is on record as 46%.

Regarding `CNc1nc(NCc2ccccc2)nc2ccccc12`, the “% Inhibition” value is given as 91%.

For the compound `Cc1c(NC(=O)C(F)(F)[C@@]2(F)OC(F)(F)C(F)(F)C2(F)F)c(=O)n(-c2ccccc2)n1C`, the “% Inhibition” value was -16%.

On to `Cc1ccc(Nc2c(-c3cc4ccccc4cc3O)nc3ncccn23)cc1`, for which the “% Inhibition” value is listed as 6%.

Consider `CN(C)CC(O)COc1ccc(S(=O)(=O)c2ccc(OCC(O)CN(C)C)c(Cl)c2)cc1Cl` (stereo not drawn), for which the “% Inhibition” value was found to be 61%.

As for `Cc1ccnc(-c2noc(Cn3c(=O)c(C)cn(C)c3=O)n2)c1`, the “% Inhibition” value came out at 4%.

For `CCn1c(-c2cc(NC(=O)c3ccc4c(c3)OCO4)[nH]n2)cc2ccc(OC)cc21`, the “% Inhibition” value is given as 4%.

Take `CCOC(=O)c1oc(NC(=O)OC(C)(C)C)nc1C(F)(F)F`: the “% Inhibition” value was 5%.

As for `O=C(Nc1nccnc1C(=O)O)c1ccc(Cl)cc1`, the “% Inhibition” value was 14%.

For the compound `COc1ccc(CCNC(=O)CCCC(=O)NCc2ccccc2)cc1OC`, the “% Inhibition” value is -14%.

On to `CC(C)(C)C(=O)/C(=N\OC(=O)Nc1ccc(Cl)cc1)n1cncn1`, for which the “% Inhibition” value is 0%.

Regarding `O=C(Nc1ccc2c(c1)cc(C(=O)Nc1ccc(C(F)(F)F)cc1)n2Cc1cccc(F)c1)c1ccccc1Cl`, the “% Inhibition” value is -25%.

Regarding `CCN(CC)c1nc(-c2ccccc2)c(C#N)c(N)c1C#N`, the “% Inhibition” value was determined as 12%.

Take `COc1ccc(OC)c(S(=O)(=O)N2C[C@H]3CCCC(=O)N[C@H]3C2)c1`: the “% Inhibition” value came out at 9%.

Consider `O=C1NS(=O)(=O)c2cc(N3CCN(Cc4ccccc4)CC3)ccc21`, for which the “% Inhibition” value was found to be 8%.

`CCC1C(C(=O)NCCN(C)CCOC)CCN1C(=O)OC(C)(C)C` (stereo not drawn): the “% Inhibition” value is reported as 1%.

In the case of `COc1cc(N2CCn3c(nc4ccccc43)C2)ccc1NC(=O)c1ccc(C)cc1`, the “% Inhibition” value is reported as -23%.

In the case of `CC[C@](O)(C(=O)N(C)Cc1ncon1)c1cccc(Cl)c1`, the “% Inhibition” value is given as -13%.
